# Measurements published in PubChem BioAssay AID1159580 (chemical genetic matrix, 2015).
# Among all 5,500 compounds or so, about 2,000 (36%) were called active. Another 18% or so got no clear call; they are omitted. Some of the results follow. Unmarked numbers belong to inactive results. Cut-off read from the data, not from the text of the source: active = normalized growth mostly below about 0.91 (no sharp cut-off); inconclusive = no clear call, values can overlap the other calls; inactive = mostly above about 0.92.
# Assay: chemical genetic growth profiling, strain panel (AID 1159580);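 note: tested at 20 µM; growth read once vehicle control cultures reached saturation at 30 °C; 1 = growth at the plate median or of vehicle wells; lower values mean less growth of the strain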
# Settings: S. cerevisiae deletion strains, growth OD
# [1] = locus YAR019C, strain CDC15, active compounds read low
# [2] = locus YBL105C, strain PKC1, active compounds read low
# [3] = locus YBR135W, strain CKS1, active compounds read low
# [4] = locus YBR136W, strain MEC1, active compounds read low
# [5] = locus YBR160W, strain CDC28, active compounds read low
# [6] = locus YDL017W, strain CDC7, active compounds read low
# [7] = locus YDL028C, strain MPS1, active compounds read low
# [8] = locus YDL101C, strain DUN1, active compounds read low
# [9] = locus YDL108W, strain KIN28, active compounds read low
# [10] = locus YDL132W, strain cdc53, active compounds read low
# [11] = locus YDL214C, strain PRR2, active compounds read low
# [12] = locus YDR052C, strain DBF4, active compounds read low
# [13] = locus YDR054C, strain cdc34, active compounds read low
# [14] = locus YDR226W, strain ADK1, active compounds read low
# [15] = locus YDR477W, strain SNF1, active compounds read low
# [16] = locus YER123W, strain YCK3, active compounds read low
# [17] = locus YER133W, strain GLC7, active compounds read low
# [18] = locus YFL009W, strain cdc4, active compounds read low
# [19] = locus YFL029C, strain CAK1, active compounds read low
# [20] = locus YFR003C, strain YPI1, active compounds read low
# [21] = locus YFR019W, strain FAB1, active compounds read low
# [22] = locus YFR028C, strain CDC14, active compounds read low
# [23] = locus YGR040W, strain KSS1, active compounds read low
# [24] = locus YGR092W, strain DBF2, active compounds read low
# [25] = locus YHR030C, strain SLT2, active compounds read low
# [26] = locus YHR079C, strain IRE1, active compounds read low
# [27] = locus YHR205W, strain SCH9, active compounds read low
# [28] = locus YIL147C, strain SLN1, active compounds read low
# [29] = locus YJL095W, strain BCK1, active compounds read low
# [30] = locus YJL128C, strain PBS2, active compounds read low
# [31] = locus YJL157C, strain FAR1, active compounds read low
# [32] = locus YJR016C, strain ILV3, active compounds read low
# [33] = locus YJR066W, strain TOR1 (second series), active compounds read low
# [34] = locus YKL048C, strain ELM1, active compounds read low
# [35] = locus YKL067W, strain YNK1, active compounds read low
# [36] = locus YKL101W, strain HSL1, active compounds read low
# [37] = locus YKL193C, strain SDS22, active compounds read low
# [38] = locus YKL203C, strain TOR2, active compounds read low
# [39] = locus YLR113W, strain HOG1, active compounds read low
# [40] = locus YLR133W, strain CKI1, active compounds read low
# [41] = locus YLR403W, strain SFP1, active compounds read low
# [42] = locus YML070W, strain DAK1, active compounds read low
# [43] = locus YMR001C, strain CDC5, active compounds read low
# [44] = locus YMR205C, strain PFK2 (second series), active compounds read low
# [45] = locus YMR277W, strain FCP1, active compounds read low
# [46] = locus YNL006W, strain LST8, active compounds read low
# [47] = locus YNL020C, strain ARK1, active compounds read low
# [48] = locus YNL161W, strain CBK1, active compounds read low
# [49] = locus YNL207W, strain RIO2, active compounds read low
# [50] = locus YNL222W, strain SSU72, active compounds read low
# [51] = locus YNL307C, strain MCK1 (second series), active compounds read low
# [52] = locus YOL078W, strain AVO1, active compounds read low
# [53] = locus YOL136C, strain PFK27, active compounds read low
# [54] = locus YOR061W, strain CKA2, active compounds read low
# [55] = locus YOR119C, strain RIO1, active compounds read low
# [56] = locus YOR231W, strain MKK1, active compounds read low
# [57] = locus YOR329C, strain SCD5, active compounds read low
# [58] = locus YPL031C, strain PHO85, active compounds read low
# [59] = locus YPL153C, strain RAD53, active compounds read low
# [60] = locus YPL204W, strain HRR25, active compounds read low
# [61] = locus YPL209C, strain IPL1, active compounds read low
# [62] = locus YPL256C, strain CLN2, active compounds read low
# [63] = locus YPR025C, strain CCL1, active compounds read low
# [64] = locus YPR106W, strain ISR1, active compounds read low
# [65] = locus YPR111W, strain DBF20, active compounds read low
# [66] = strain NNK1, active compounds read low
# [67] = strain TSCII, active compounds read low
smiles,measurement,setting,value
Cc1ccc(S(=O)(=O)Nc2nc(-c3ccc(C)c(Cl)c3)c(C)s2)cc1,normalized growth,[1],0.994
same,normalized growth,[2],0.99
same,normalized growth,[3],0.98
same,normalized growth,[4],0.991
same,normalized growth,[5],0.988
same,normalized growth,[6],0.991
same,normalized growth,[7],0.988
same,normalized growth,[8],0.989
same,normalized growth,[9],0.993
same,normalized growth,[10],0.983
same,normalized growth,[11],0.989
same,normalized growth,[12],0.983
same,normalized growth,[13],0.989
same,normalized growth,[14],0.985
same,normalized growth,[15],1.04
same,normalized growth,[16],1.02
same,normalized growth,[17],1.02
same,normalized growth,[18],0.989
same,normalized growth,[19],0.998
same,normalized growth,[20],0.992
same,normalized growth,[21],1.02
same,normalized growth,[22],0.99
same,normalized growth,[23],1.02
same,normalized growth,[24],1.01
same,normalized growth,[25],1.77 [resistant] (active)
same,normalized growth,[26],2.3 [resistant] (active)
same,normalized growth,[27],0.942
same,normalized growth,[28],0.983
same,normalized growth,[29],1.77 [resistant] (active)
same,normalized growth,[30],0.925
same,normalized growth,[31],1.02
same,normalized growth,[32],0.979
same,normalized growth,[33],1.04
same,normalized growth,[34],0.986
same,normalized growth,[35],0.997
same,normalized growth,[36],0.981
same,normalized growth,[37],0.986
same,normalized growth,[38],1.08
same,normalized growth,[39],1.41 [resistant] (active)
same,normalized growth,[40],0.995
same,normalized growth,[41],1.02
same,normalized growth,[42],0.99
same,normalized growth,[43],0.988
same,normalized growth,[44],0.987
same,normalized growth,[45],0.992
same,normalized growth,[46],0.981
same,normalized growth,[47],0.996
same,normalized growth,[48],0.992
same,normalized growth,[49],0.996
same,normalized growth,[50],0.996
same,normalized growth,[51],0.982
same,normalized growth,[52],0.991
same,normalized growth,[53],0.987
same,normalized growth,[54],1.02
same,normalized growth,[55],1.05
same,normalized growth,[56],2.03 [resistant] (active)
same,normalized growth,[57],0.985
same,normalized growth,[58],1.02
same,normalized growth,[59],1.01
same,normalized growth,[60],1.03
same,normalized growth,[61],0.986
same,normalized growth,[62],1.74 [resistant] (active)
same,normalized growth,[63],0.985
same,normalized growth,[64],0.992
same,normalized growth,[65],0.987
same,normalized growth,[66],0.995
same,normalized growth,[67],0.994
Cc1ccc(-c2nc(NS(=O)(=O)c3cccc4nonc34)sc2C)cc1Cl,normalized growth,[1],0.965
same,normalized growth,[2],0.972
same,normalized growth,[3],0.967
same,normalized growth,[4],0.973
same,normalized growth,[5],0.959
same,normalized growth,[6],0.97
same,normalized growth,[7],0.976
same,normalized growth,[8],0.962
same,normalized growth,[9],0.975
same,normalized growth,[10],0.964
same,normalized growth,[11],0.984
same,normalized growth,[12],0.972
same,normalized growth,[13],0.961
same,normalized growth,[14],0.97
same,normalized growth,[15],0.975
same,normalized growth,[16],1
same,normalized growth,[17],0.994
same,normalized growth,[18],0.972
same,normalized growth,[19],0.946
same,normalized growth,[20],0.965
same,normalized growth,[21],0.997
same,normalized growth,[22],0.964
same,normalized growth,[23],0.962
same,normalized growth,"locus YGR052W, strain FMP48, active compounds read low",1.07
same,normalized growth,[24],0.991
same,normalized growth,[25],1.06
same,normalized growth,[26],1.07
same,normalized growth,"locus YHR082C, strain KSP1, active compounds read low",1.09
same,normalized growth,[27],0.981
same,normalized growth,[28],0.972
same,normalized growth,[29],1.06
same,normalized growth,[30],0.975
same,normalized growth,[31],0.999
same,normalized growth,[32],0.972
same,normalized growth,[33],0.985
same,normalized growth,"locus YJR066W, strain TOR1, active compounds read low",1.1
same,normalized growth,[34],0.981
same,normalized growth,[35],1
same,normalized growth,[36],0.967
same,normalized growth,[37],0.968
same,normalized growth,[38],1.04
same,normalized growth,[39],0.963
same,normalized growth,[40],0.978
same,normalized growth,[41],0.985
same,normalized growth,[42],0.987
same,normalized growth,[43],0.967
same,normalized growth,[44],0.981
same,normalized growth,[45],0.975
same,normalized growth,[46],0.967
same,normalized growth,[47],0.978
same,normalized growth,[48],0.959
same,normalized growth,"locus YNL183C, strain NPR1, active compounds read low",1.01
same,normalized growth,[49],0.953
same,normalized growth,[50],0.947
same,normalized growth,[51],0.984
same,normalized growth,[52],0.951
same,normalized growth,[53],0.999
same,normalized growth,[54],0.988
same,normalized growth,[55],1.03
same,normalized growth,[56],1.01
same,normalized growth,[57],0.973
same,normalized growth,[58],0.993
same,normalized growth,[59],0.992
same,normalized growth,[60],0.991
same,normalized growth,[61],0.951
same,normalized growth,[62],1.01
same,normalized growth,[63],0.97
same,normalized growth,[64],0.963
same,normalized growth,[65],0.953
same,normalized growth,[66],0.971
same,normalized growth,[67],0.956
